Results published in PubChem BioAssay (NCATS).
Results filed as inconclusive are left out. Calls of active or inactive are those of the source. Calls come from the whole dose curve; as a rule, active = well fitted inhibition curve with a large enough effect; inconclusive = small, poorly fitted or top-dose-only effect; inactive = no such curve, though single readings can be large or run the other way. Where a SMILES comes first, the peptide text is derived from it. [ ]: non-standard residue; d: D form. Ala(indol-2-yl) = N[C@@H](Cc1cc2ccccc2[nH]1)C(=O)O; Aib = CC(C)(N)C(=O)O
% is set by controls: 0 for no effect and ±100 for the full control effect; potency is the fitted concentration of half-maximal effect.

Experiment: Primary qHTS for inhibitors of nuclear receptor binding SET domain protein 2 (NSD2) in an RCH-ACV wild type WT cells (2C) (AID 1645877); note: nearly all actives have a fitted effect of over 70% in size
Settings: RCH-ACV (leukaemia line) NSD2 WT (2C) viability, CellTiter-Glo, 72 h; series mostly up to 44.9 µM
In the case of COC1CC(O[C@H]2CC[C@]3(C)C4CC[C@]5(C)[C@@H](C6=CC(=O)OC6)[C@@H](OC(C)=O)C[C@]5(O)C4CC[C@@H]3C2)OC(C)C1O (some centres not stated), the Potency is reported as 448 nM (active).
For C[C@H]1O[C@@H](O[C@H]2CC[C@]3(C=O)C4CC[C@]5(C)[C@@H](C6=CC(=O)OC6)CC[C@]5(O)[C@@H]4CC[C@]3(O)C2)C[C@@H](O)[C@@H]1O (some centres not stated), the Potency was 31.7 nM (active).
With CC1=CC2OC3[C@H](O)C[C@@](C)([C@]34CO4)[C@@]2(CO)[C@H](O)C1=O (some centres not stated) the Potency was 1830 nM (active).
In the case of C=C1[C@@H](C)[C@H]2[C@H](Cc3ccccc3)NC(=O)[C@]23OC(=O)/C=C/C(=O)CCC[C@@H](C)C/C=C/[C@H]3[C@@H]1O, the Potency is reported as 459 nM (active).
In the case of CC(C)(C)[C@]1(O)C[C@@H]2OC(=O)C[C@@]23C(=O)O[C@@H]2OC(=O)[C@@H](O)[C@]213, the Potency is reported as “inactive”.
In the case of C[C@H]1C/C=C/[C@H]2[C@@H]3O[C@]3(C)[C@@H](C)[C@H]3[C@H](Cc4ccccc4)NC(=O)[C@]32OC(=O)O/C=C/[C@@](C)(O)C1=O, the Potency is reported as 502 nM (active).
With OCc1nnc2n1-c1ccc(Cl)cc1C(c1ccccc1Cl)=NC2 the Potency was “inactive”.
In the case of CN[C@@H]1C[C@H]2O[C@@](C)([C@@H]1OC)n1c3ccccc3c3c4c(c5c6ccccc6n2c5c31)C(=O)NC4, the Potency is reported as 59 nM (active).
For COC1CC(O[C@H]2CC[C@]3(C=O)C4CC[C@]5(C)[C@@H](C6=CC(=O)OC6)CC[C@]5(O)[C@@H]4CC[C@@H]3C2)OC(C)C1O[C@@H]1O[C@H](CO)[C@@H](O[C@@H]2O[C@H](CO)[C@@H](O)[C@H](O)[C@H]2O)[C@H](O)[C@H]1O (some centres not stated), the Potency was 123 nM (active).
With CC[C@@H]1C[C@H]2CC[C@H](O2)[C@H](C)C(=O)O[C@@H](C)C[C@@H]2CC[C@@H](O2)[C@@H](C)C(=O)O[C@H](CC)C[C@H]2CC[C@H](O2)[C@H](C)C(=O)O[C@@H](C)C[C@@H]2CC[C@@H](O2)[C@@H](C)C(=O)O1 the Potency was 21.6 nM (active).
For CO[C@@H]1C[C@H](O[C@H]2CC[C@@]3(C)C(CCC4C3CC[C@]3(C)[C@@H](C5=CC(=O)OC5)[C@@H](OC(C)=O)CC43O)C2)O[C@H](C)[C@@H]1O[C@H]1O[C@H](CO[C@@H]2O[C@H](CO)[C@@H](O)[C@H](O)[C@H]2O)[C@@H](O)[C@H](O)[C@H]1O (some centres not stated), the Potency was 774 nM (active).
With CC(=O)O[C@@H]1[C@@H](O)[C@H]2O[C@@H]3C=C(C)[C@@H](O)C[C@]3(CO)[C@]1(C)[C@]21CO1 the Potency was 358 nM (active).
In the case of CO[C@H]1C[C@H](O[C@H]2CC[C@@]3(C)C(=CCC4C3CC[C@]3(C)[C@@H](C5=CC(=O)OC5)CC[C@]43O)C2)O[C@@H](C)[C@@H]1O[C@@H]1O[C@H](CO[C@@H]2O[C@H](CO)[C@@H](O)[C@H](O)[C@H]2O)[C@@H](O)[C@H](O)[C@H]1O (some centres not stated), the activity change, negative = cell killing is reported as -4.53% [at 9.23 µM] (inactive).
With C=C1[C@@H](C)[C@H]2[C@H](Cc3ccccc3)NC(=O)[C@]23[C@H](OC(C)=O)/C=C/[C@](C)(O)C(=O)[C@@H](C)C/C=C/[C@H]3[C@@H]1O the Potency was 258 nM (active).
In the case of c1cncc(OC[C@@H]2CCN2)c1, the Potency is reported as “inactive”.
With CC(=O)OC[C@]12C[C@H](OC(=O)CC(C)C)C(C)=C[C@H]1O[C@@H]1[C@H](O)C[C@@]2(C)[C@]12CO2 the Potency was 317 nM (active).
For CNc1ccc2oc(C[C@H]3O[C@@]4(CC[C@H]3C)O[C@H](C(C)C(=O)c3ccc[nH]3)[C@H](C)C[C@H]4C)nc2c1C(=O)O (some centres not stated), the Potency was 14500 nM (active).
With C[N@@+]1(CC2CC2)CC[C@]23c4c5ccc(O)c4O[C@H]2C(=O)CC[C@@]3(O)[C@H]1C5 the Potency was “inactive”.
In the case of CC(=O)OC[C@]12C[C@H](OC(=O)CC(C)C)C(C)=C[C@H]1O[C@@H]1[C@H](O)[C@@H](O)[C@@]2(C)[C@]12CO2, the Potency is reported as 17.8 nM (active).
With CC(C)(NC(=O)[C@@H](N)Cc1ccc(O)cc1)C(=O)N[C@@H](Cc1cc2ccccc2[nH]1)C(=O)N[C@@H](Cc1ccccc1)C(=O)O (H-Y[Aib][Ala(indol-2-yl)]F-OH) the activity change, negative = cell killing was -2.68% [at 9.23 µM] (inactive).
With C[C@]12CC[C@H](O)C[C@H]1CC[C@@H]1[C@@H]2[C@H](O)C(=O)[C@]2(C)[C@@H](c3ccc(=O)oc3)CC[C@]12O the Potency was 51.5 nM (active).
For CC[C@H]1C2CC3[C@@H]4N(C)c5ccccc5[C@]45C[C@@H]([C@H]2[C@H]5O)N3[C@@H]1O, the Potency was “inactive”.
